# U2OS ROS induce = ROS inducers in U2OS cancer cells, primary screen, cell-based, H2DCF-DA fluorescence; actives 2% (n = 46,000); ROS induction (% of piperlongumine), % at 10 µM; U2OS ROS induction; in the data active means ROS induction above about 79%, passing the limit was not always enough;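 further: 0% = DMSO vehicle median and 100% = reference compound median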
# YB-1 expression = inhibitors of YB-1 gene expression, primary screen, cell-based, fluorescence; U2OS, qRT-PCR YB-1 vs CDIP delta delta Cp, 16 h; stronger effect = higher value; zero = DMSO, each unit about twofold; delta delta Cp (YB-1 minus CDIP) (concentration not given with the values); actives 0.37% (n = 30,000);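 active means delta delta Cp rounded down to an integer at or above 3, about 3 SD of DMSO wells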;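 further: higher means less YB-1 transcript or more CDIP transcript relative to DMSO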
# An asterisk follows results filed as active; ? = inconclusive; / = no result shown. Only some compounds are listed: those with a hit (about 2.3% of all), similar ones and a draw of the others.
SMILES,U2OS ROS induce,YB-1 expression
C[C@H](CO)N1C[C@H](C)[C@H](CN(C)C(=O)Nc2ccc(F)cc2)Oc2ncc(-c3ccccc3)cc2C1=O,42.3,0.111
O=C1N(CCS(=O)(=O)c2ccccc2)Cc2ccccc2[C@@H]2OC(c3ccc(OCCCO)cc3)=N[C@]12CCS(=O)(=O)c1ccccc1,95.6*,0.408
COC(=O)c1ccc2c(c1)sc1nc(-c3ccc(Cl)cc3)cn12,-0.6,/
CN(CC(=O)Nc1ccc2c(c1)OCCO2)S(=O)(=O)c1ccc2ccccc2c1,-2.4,/
COc1ccc(S(=O)(=O)Nc2ccc3c(c2)C(=O)N([C@H](C)CO)C[C@H](C)[C@@H](CN(C)S(=O)(=O)c2ccc(C)cc2)OCCCC[C@@H](C)O3)cc1,20.5,-1.42
C[C@H](CO)N1C[C@H](C)[C@H](CN(C)S(=O)(=O)c2ccc(C#N)cc2)Oc2ncc(C#CC(C)(C)O)cc2C1=O,-0.6,0.322
Cc1cc(C(=O)Nc2cccc3c2O[C@H](CN(C)Cc2ccc(-c4ccccc4)cc2)[C@@H](C)CN([C@H](C)CO)C3=O)n(C)n1,195.5*,-0.177
C[C@H](CO)N1C[C@H](C)[C@@H](CN(C)C(=O)Nc2ccccc2)Oc2c(NC(=O)C3CCCCC3)cccc2C1=O,-16.4,0.194
C[C@H]1CN([C@@H](C)CO)C(=O)c2cc(NC(=O)Nc3ccc(C(F)(F)F)cc3)ccc2O[C@H]1CN(C)C(=O)Nc1cccc2ccccc12,0.0,-0.182
Cc1cc(C(=O)Nc2cccc3c2O[C@@H](CN(C)Cc2ccc(-c4ccccc4)cc2)[C@H](C)CN([C@@H](C)CO)C3=O)n(C)n1,?,-0.308
C/C=C/[C@H](CC(=O)N1Cc2ccccc2C[C@H]1CO)[Si](C)(C)c1ccc(OC)cc1,94.0*,0.294
Cc1ccc(S(=O)(=O)N(C)C[C@@H]2OCCCC[C@@H](C)Oc3ccc(NS(=O)(=O)c4ccc(Cl)cc4)cc3C(=O)N([C@H](C)CO)C[C@@H]2C)cc1,110.7*,-0.681
Cc1ccc(C2=NN(CCC(=O)N3CCC(C(N)=O)CC3)C(=O)CC2)cc1,-7.6,/
C[C@H](CO)N1C[C@H](C)[C@H](CN(C)Cc2ccc(-c3ccccc3)cc2)Oc2ccc(NC(=O)Cn3cnnn3)cc2C1=O,-14.9,-0.00332
CCOC(=O)c1c(-c2ccccc2)oc2ccc(O)c(CSCC(=O)Nc3ccccc3)c12,20.2,9.59*
Cc1coc(C)c1C(=O)CC1(O)C(=O)N(Cc2cccc3ccccc23)c2ccccc21 (configuration not stated),6.6,/
O=C(CSc1nc(-c2ccccc2)cc(C(F)(F)F)n1)c1ccccc1,28.1,/
Cc1noc(C)c1NC(=O)Nc1cccc2c1O[C@@H](CN(C)S(C)(=O)=O)[C@H](C)CN([C@H](C)CO)C2=O,100.3*,0.0697
CC(C)NC(=O)Nc1ccc2c(c1)CC(=O)N([C@H](C)CO)C[C@H](C)[C@H](CN(C)Cc1ccc(Oc3ccccc3)cc1)O2,15.1,0.214
C[C@H](CO)N1C[C@H](C)[C@H](CN(C)C(=O)Nc2ccc(F)cc2)Oc2ncc(/C=C/c3ccccc3)cc2C1=O,89.9*,-0.393
Cc1ccc(-c2cc(C(F)(F)F)n3ncc(C(=O)NCc4ccco4)c3n2)cc1,95.5*,/
COc1ccc(NC(=O)N(C)C[C@@H]2Oc3c(NC(=O)C4CC4)cccc3C(=O)N([C@@H](C)CO)C[C@H]2C)cc1,86.9*,0.323
COc1ccc(CC(=O)NCC(C)C)cc1,4.0,-0.172
CC(C)NC(=O)Nc1ccc2c(c1)CC(=O)N([C@@H](C)CO)C[C@H](C)[C@H](CN(C)C(=O)Nc1ccccc1)O2,79.2*,-0.272
O=S(=O)(/C=C/c1ccccc1)N1C=Cc2ccccc2C1c1c[nH]c2ccccc12 (configuration not stated),20.7,-0.386
SMILES,U2OS ROS induce,YB-1 expression
Cc1ccc(/C=C/c2onc3c(=O)[nH]nc(C)c23)cc1,118.8*,/
C[C@@H]1CN([C@H](C)CO)C(=O)c2cccc(NC(=O)Nc3ccc4c(c3)OCO4)c2O[C@@H]1CN(C)Cc1ccc(Cl)c(Cl)c1,5.5,-0.108
Cc1cccc(OCC(=O)NS(=O)(=O)c2ccc(Cl)cc2)c1,-4.3,/
O=C(O)c1ccccc1C(=O)N1CCc2ccccc21,-15.3,/
CCOC(=O)c1c(CN(C)C)n(-c2ccccc2)c2cc(Br)c(OC)cc12,237.8*,0.0164
C[C@@H]1CN([C@@H](C)CO)C(=O)c2cccc(NS(=O)(=O)c3ccccc3)c2O[C@H]1CN(C)S(=O)(=O)c1cn(C)cn1,-5.2,0.469
C[C@@H]1CN([C@H](C)CO)C(=O)Cc2cc(NC(=O)CCN3CCOCC3)ccc2O[C@@H]1CN(C)Cc1ccc(Oc2ccccc2)cc1,87.5*,-0.0868
O=C(NCC(O)CO)[C@]1(CCS(=O)(=O)c2ccccc2)N=C(c2ccc(OCCCO)cc2)O[C@@H]1c1ccccc1 (some centres not stated),24.0,0.548
Cc1ccc(S(=O)(=O)Nc2ccc3c(c2)C(=O)N([C@H](C)CO)C[C@H](C)[C@H](CN(C)S(=O)(=O)c2ccc(C)cc2)OCCCC[C@@H](C)O3)cc1,19.4,-0.936
CCOC(=O)Cn1cc(/C=C2\C(=O)NC(=O)N(c3ccc(F)cc3)C2=O)c2ccccc21,44.0,/
C[C@@H]1CN([C@@H](C)CO)C(=O)Cc2cc(NC(=O)c3ccncc3)ccc2O[C@@H]1CN(C)Cc1ccc(Oc2ccccc2)cc1,5.5,-0.0647
CC(=O)O[C@H]1[C@H](Oc2ccccc2COC(=O)C2(O)C=CCCC2=O)O[C@H](CO)[C@@H](O)[C@@H]1O (some centres not stated),-5.2,-0.463
CC(=O)Nc1ccc(NC(=O)CCSc2ccccc2)cc1,-2.1,/
COc1cc(-c2cc(=O)c3c(O)c(OC)c(OC)c(OC)c3o2)cc(OC)c1OC,99.0*,-0.351
C=C1C2=C(O[C@H](/C(C)=C/C(C)CC(C)CC)[C@@H](O)[C@@H]2O)C(=O)N1OC (some centres not stated),149.1*,-0.379
COc1ccc(NC(=O)N(C)C[C@H]2Oc3ccc(NC(=O)c4ccncc4)cc3CC(=O)N([C@@H](C)CO)C[C@@H]2C)cc1,0.0,-0.122
C[C@@H]1CN([C@@H](C)CO)C(=O)c2cccc(NC(=O)Nc3ccc(C(F)(F)F)cc3)c2O[C@@H]1CN(C)C(=O)Nc1ccccc1,6.6,-0.24
COc1cc2c(cc1OC)N1C(=O)C[C@]34C=CCN5CC[C@@H]2[C@@H](CC3)[C@]514,86.2*,0.162
Cc1noc(C)c1NC(=O)Nc1ccc2c(c1)CC(=O)N([C@H](C)CO)C[C@@H](C)[C@H](CN(C)S(C)(=O)=O)O2,32.7,0.519
CCn1c(SCC(=O)N2CCN(c3ccccc3)CC2)nnc1-c1cc2cc(Cl)ccc2o1,-12.2,/

# Assay outcomes as filed in PubChem BioAssay.
